From PubChem BioAssay (Tox21)
Values joined by “and” are separate entries in the source; they are usually repeats but may differ in a detail not shown here. Identical values can stand only once. Inconclusive results are not listed. A structure can be active in one record and inactive in another. Active and inactive are the calls of the source. Unless noted, the call rests on the fitted dose curve; in most records, active means well fitted curve in the direction sought with a large enough effect in the repeat runs; inconclusive means weak or mixed curves; inactive means no such curve, though single readings can be large; an effect the other way counts as inactive or inconclusive.

Tests used:
[1] = qHTS assay to identify small molecule antagonists of the vitamin D receptor (VDR) signaling pathway - cell viability counter screen (AID 743225); further: nearly all actives have a fitted effect of over 50% in size
Method in brief: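 Luminescent cell viability (CellTiter-Glo) in VDR-bla HEK 293T cells after 16 h compound exposure at 37C in the presence of 3 nM final 1-alpha,25-dihydroxy vitamin D3.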

[2] = qHTS assay to identify small molecule agonists of the NFkB signaling pathway (AID 1159509; active means well fitted curve in the direction sought with a large enough effect in the signal ratio in the repeat runs, not every such curve was filed as active; the % refers to the signal ratio; further: series mostly up to about 61 µM)
Method in brief: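 ME-180 NFkB-bla, 2,000 cells/well, overnight plating; cpd pinned in DMSO, 5 h 37 C; B/G FRET substrate 1.5 h RT; ex 405, em 460/530 nm.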

[3] = qHTS assay to identify small molecule agonists of the NFkB signaling pathway - cell viability counter screen (AID 1159515; calls by dose curve; further: series mostly up to about 61 µM; nearly all actives have a fitted effect of over 55% in size)
Method in brief: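 Luminescence from CellTiter-Glo (30 min, room temperature) gives viability, measured in the same wells as the beta-lactamase reporter read. Cells were NFkB-bla ME-180, 2,000 per well, treated 5 hr with compounds.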

[4] = qHTS assay to identify small molecule agonists of the endoplasmic reticulum stress response signaling pathway (AID 1159516; active means well fitted activation curve with a large enough effect in the signal ratio in the repeat runs, not every such curve was filed as active; the % refers to the signal ratio)
Method in brief: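 Read-out is beta-lactamase cleavage of a FRET substrate (405 nm excitation; 460 and 530 nm emissions) in ESRE-bla HeLa cells after a 5 hr compound exposure at 37 C. Substrate incubation ran 2 hr at room temperature.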

[5] = qHTS assay to identify small molecule agonists of the endoplasmic reticulum stress response signaling pathway - cell viability counter screen (AID 1159517; calls by dose curve;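 further: HeLa cells carrying an ER stress response element beta-lactamase reporter; series mostly up to about 61 µM; nearly all actives have a fitted effect of over 50% in size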)
Method in brief: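 ESRE-bla HeLa cells, 1,500 per well, seeded overnight then treated with compounds for 5 hr at 37 C. After the beta-lactamase read, viability in the same wells is measured by CellTiter-Glo luminescence after 30 min at room temperature.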

[6] = qHTS assay to identify small molecule antagonists of the retinoid-related orphan receptor gamma (ROR-gamma) signaling pathway - cell viability counter screen (AID 1159520); further: nearly all actives have a fitted effect of over 50% in size
Method in brief: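 Tet-on ROR gamma CHO cells were given compounds for 2 hr, then doxycycline hyclate at 1 uM final, and incubated 16 hr at 37 C. Viability was measured as ATP content by CellTiter-Glo luminescence.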

[7] = target: Nuclear receptor ROR-gamma (Homo sapiens) (UniProt P51449); assay: qHTS assay to identify small molecule antagonists of the retinoid-related orphan receptor gamma (ROR-gamma) signaling pathway (AID 1159521;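 further: CHO cells with doxycycline inducible ROR-gamma driving an RORE luciferase reporter; top concentration of the series differs between compounds; nearly all actives have a fitted effect of over 50% in size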)
Method in brief: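 CHO cells expressing RORγ under a TET-on promoter, luciferase under RORE control. Dox 1 uM final, 16 h; compounds added 2 h prior. Luminescence decrease measured.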

[8] = qHTS assay to identify small molecule agonists of the AP-1 signaling pathway - cell viability counter screen (AID 1159525; calls by dose curve; further: nearly all actives have a fitted effect of over 55% in size)
Method in brief: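 AP-1-bla ME-180 cells in Opti-MEM with 0.5% dialyzed FBS, compound exposure 5 h at 37 C in 15-point titration. Viability read in the same wells as ATP content by CellTiter-Glo luminescence, normalised to tetra-n-octylammonium bromide and DMSO controls.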

[9] = qHTS assay to identify small molecule agonists of the AP-1 signaling pathway (AID 1159526; calls by dose curve)
[10] = target: Retinoic acid receptor RXR-alpha (Homo sapiens) (UniProt P19793); assay: qHTS assay to identify small molecule agonists of the RXR signaling pathway (AID 1159527; calls by dose curve; further: nearly all actives have a fitted effect of over 35% in size; further: potency means the concentration at half of the fitted maximal effect)
Method in brief: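 Beta-lactamase reporter assay, agonist format. Engineered HEK 293T line, charcoal-stripped FBS at 2%, overnight (16 hr) exposure, fluorescence at 460 and 530 nm after 405 nm excitation.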

[11] = qHTS assay to identify small molecule agonists of the RXR signaling pathway - cell viability counter screen (AID 1159529)
Method in brief: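 Same-well viability check after the LiveBLAzer FRET read: CellTiter-Glo added, luminescence measured after 30 min at room temperature. Reporter HEK 293T cells had been treated with compounds for 16 hr following a 5 hr preincubation.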

[12] = qHTS assay to identify small molecule antagonists of the retinoid acid receptor (RAR) signaling pathway - cell viability counter screen (AID 1159551); further: nearly all actives have a fitted effect of over 35% in size
Method in brief: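 Luminescent ATP quantitation (CellTiter-Glo) gave cell viability in C3RL4 cells exposed to test chemicals for 6 h at 37 C alongside 1 uM final retinol.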

[13] = qHTS assay to identify small molecule antagonists of the retinoic acid receptor (RAR) signaling pathway (AID 1159552; further: nearly all actives have a fitted effect of over 50% in size; further: potency means the concentration at half of the fitted maximal effect)
Method in brief: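 Readout: luciferase luminescence, 30 min post-reagent at RT. Setup: C3RL4 RARE reporter cells, compounds plus retinol 1 uM final, 6 hr incubation at 37 C and 5% CO2.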

[14] = qHTS assay to identify small molecule agonists of the retinoic acid receptor (RAR) signaling pathway (AID 1159553)
Method in brief: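 Luminescence from a RARE-driven luciferase reporter in C3RL4 cells served as the read-out, measured after 30 min with detection reagent at room temperature. Compounds in DMSO were applied for 6 hr at 37 C following overnight seeding.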

[15] = qHTS assay to identify small molecule antagonists of the estrogen related receptor (ERR) signaling pathway - cell viability counter screen (AID 1224818);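 further: series mostly up to about 46 µM; viability measured after 17.5 h of compound exposure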
Method in brief: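 Multiplexed counter screen to separate cytotoxic compounds from true ERR modulators. ERR cells received DMSO-dissolved compounds after a 6 h pre-incubation, were exposed 17.5 h at 37 C, then assayed with CellTiter-Fluor fluorescence.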

[16] = qHTS assay to identify small molecule antagonists of the estrogen related receptor signaling pathway with the pleiotropic PPARgamma coactivator (PGC) cell viability counter screen (AID 1224822;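 further: series mostly up to about 46 µM; viability read after 17.5 h compound exposure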)
Method in brief: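 Cells: PGC/ERR, 2,000/well, 1536-well format. Pre-incubation 6 h, 37 C/5% CO2. Compound exposure 17.5 h, 37 C. Detection: CellTiter-Fluor, 30 min, fluorescence.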

[17] = qHTS assay to identify small molecule antagonists of the estrogen related receptor (ERR) signaling pathway (AID 1224819)
Method in brief: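 Seed ERR cells 2,000/well; rest 6 h at 37 C/5% CO2; pin compounds in DMSO; incubate 18 h at 37 C; add One-Glo; wait 30 min at room temperature; measure luminescence.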

[18] = qHTS assay to identify small molecule agonists of the estrogen related receptor (ERR) signaling pathway (AID 1224820); further: potency means the concentration at half of the fitted maximal effect
Method in brief: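 Cells: ERR line from NTP, 2,000/well. Pre-incubation 6 h, 37 C/5% CO2. Compound (DMSO) pin transfer, 18 h 37 C. One-Glo, 30 min RT, luminescence.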

[19] = qHTS assay to identify small molecule agonists of the estrogen related receptor signaling pathway with the pleiotropic PPARgamma coactivator (PGC) (AID 1224823); further: potency means the concentration at half of the fitted maximal effect
Method in brief: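 Steps: plate PGC/ERR cells at 2,000 cells/well; incubate 6 h, 37 C/5% CO2; pin-transfer compounds (DMSO); incubate 18 h, 37 C; add One-Glo; 30 min RT; read luminescence.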

Measured: Potency

Retinoic acid receptor RXR-alpha (Homo sapiens), sequence (P19793 whole entry, looked up): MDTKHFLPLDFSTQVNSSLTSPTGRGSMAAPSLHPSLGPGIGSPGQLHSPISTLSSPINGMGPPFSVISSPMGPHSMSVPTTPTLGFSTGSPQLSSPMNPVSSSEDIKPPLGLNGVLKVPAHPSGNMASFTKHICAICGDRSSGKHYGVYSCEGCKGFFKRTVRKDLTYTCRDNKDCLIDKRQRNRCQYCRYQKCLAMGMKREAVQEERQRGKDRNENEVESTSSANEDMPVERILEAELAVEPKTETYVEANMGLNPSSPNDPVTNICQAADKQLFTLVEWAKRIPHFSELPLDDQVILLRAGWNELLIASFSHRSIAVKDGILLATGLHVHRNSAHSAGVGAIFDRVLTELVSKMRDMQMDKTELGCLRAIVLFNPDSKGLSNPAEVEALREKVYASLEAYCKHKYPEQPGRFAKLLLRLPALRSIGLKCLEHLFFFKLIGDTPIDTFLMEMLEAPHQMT

CC(=O)OCC(COC(C)=O)OC(C)=O
not listed: [13] | [14] | [15] | [16] | [17] | [18] | [19]
inactive: all other assays above

CCCN(CCC)S(=O)(=O)c1ccc(C(=O)O)cc1
not listed: [7] | [15] | [16] | [17] | [18] | [19]
inactive: all other assays above

O=C(c1ccccc1)C(O)c1ccccc1 (centres undefined)
inactive and 38.9 µM (active): [10]
not listed: [14] | [15] | [16] | [17] | [18] | [19]
inactive: all other assays above

CC(C)(Oc1ccc(C2CC2(Cl)Cl)cc1)C(=O)O (centres undefined)
not listed: [7] | [14] | [17] | [18] | [19]
inactive: all other assays above

Oc1ccc(/C=C/c2cc(O)cc(O)c2)cc1
active: [13] 49 µM and 43.3 µM | [18] 3.62 µM | [19] 11.4 µM
not listed: [14] | [15]
inactive: all other assays above

CC(=O)NS(=O)(=O)c1ccc(N)cc1
not listed: [14] | [15] | [16] | [17] | [18] | [19]
inactive: all other assays above

O=C(O)/C=C\C(=O)O
not listed: [13] | [14] | [15] | [16] | [17] | [18] | [19]
inactive: all other assays above

Cc1cc(=O)n(-c2ccccc2)n1C
not listed: [7] | [14] | [15] | [16] | [17] | [18] | [19]
inactive: all other assays above

CCCCC(CC)COC(=O)/C=C/c1ccc(OC)cc1 (centres undefined)
not listed: [14] | [15] | [16] | [17] | [18] | [19]
inactive: all other assays above

CC(O)C(=O)O (centres undefined)
not listed: [14] | [15] | [16] | [17] | [18] | [19]
inactive: all other assays above

Cc1ccc(S(=O)(=O)NC(=O)NN2CCCCCC2)cc1
not listed: [7]
inactive: all other assays above

CCCCC1C(=O)N(c2ccccc2)N(c2ccccc2)C1=O
not listed: [7] | [17]
inactive: all other assays above

O=C(O)c1cccc([N+](=O)[O-])c1
not listed: [13] | [14] | [15] | [16] | [17] | [18] | [19]
inactive: all other assays above

O=C(O)CCC(=O)O
not listed: [14] | [15] | [16] | [17] | [18] | [19]
inactive: all other assays above

Cc1cc(=O)[nH]c(=S)[nH]1
not listed: [13] | [14] | [15] | [16] | [17] | [18] | [19]
inactive: all other assays above

Cc1ccc(O)cc1
not listed: [7] | [14] | [15] | [16] | [17] | [18] | [19]
inactive: all other assays above

CCC1(c2ccccc2)C(=O)NCNC1=O
not listed: [7] | [14] | [17] | [18] | [19]
inactive: all other assays above

O=c1ccc2ccccc2o1
not listed: [15] | [16] | [17] | [18] | [19]
inactive: all other assays above

O=C(O)CCCCCCCC(=O)O
not listed: [7] | [14] | [17] | [18] | [19]
inactive: all other assays above

C[C@]12C=CC(=O)C=C1CC[C@@H]1[C@@H]2[C@@H](O)C[C@@]2(C)[C@H]1CC[C@]2(O)C(=O)CO
not listed: [7] | [15] | [16] | [17] | [18] | [19]
inactive: all other assays above

Cc1noc(NS(=O)(=O)c2ccc(N)cc2)c1C
not listed: [1] | [7] | [14] | [15] | [16] | [17] | [18] | [19]
inactive: all other assays above

O=NO
not listed: [14] | [15] | [16] | [17] | [18] | [19]
inactive: all other assays above

NC(N)=O
not listed: [13] | [14] | [15] | [16] | [17] | [18] | [19]
inactive: all other assays above

C/C=C/c1ccc(OC)cc1
not listed: [13] | [14] | [15] | [16] | [17] | [18] | [19]
inactive: all other assays above

CCCNC(=O)NS(=O)(=O)c1ccc(Cl)cc1
not listed: [7] | [14] | [17] | [18] | [19]
inactive: all other assays above

O=C(c1ccccc1)c1ccccc1
not listed: [7] | [15] | [16] | [17] | [18] | [19]
inactive: all other assays above

Cc1ccc(C)c(OCCCC(C)(C)C(=O)O)c1
not listed: [14] | [15] | [16] | [17] | [18] | [19]
inactive: all other assays above

Cc1cn([C@H]2C[C@H](N=[N+]=[N-])[C@@H](CO)O2)c(=O)[nH]c1=O
not listed: [15] | [16] | [17] | [18] | [19]
inactive: all other assays above

CCCCCCCCCCCCCCCC(=O)O
not listed: [7] | [14] | [15] | [16] | [17] | [18] | [19]
inactive: all other assays above

CC1(C)[C@@H]2CC[C@@]1(C)C(=O)C2
not listed: [7] | [14] | [15] | [16] | [17] | [18] | [19]
inactive: all other assays above

CCCC(O)C(CC)CO (centres undefined)
not listed: [13] | [14] | [15] | [16] | [17] | [18] | [19]
inactive: all other assays above

CCOc1ccc(NC(=O)CC(C)O)cc1 (centres undefined)
not listed: [14] | [15] | [16] | [17] | [18] | [19]
inactive: all other assays above

CC(=O)Nc1nnc(S(N)(=O)=O)s1
not listed: [7] | [14] | [17] | [18] | [19]
inactive: all other assays above

CC(C)[C@@H]1CC[C@@H](C)C[C@H]1O
not listed: [7] | [15] | [16] | [17] | [18] | [19]
inactive: all other assays above

CNC[C@H](O)c1cccc(O)c1
not listed: [7] | [14] | [19]
inactive: all other assays above

O=C(O)c1cccnc1
not listed: [10] | [13] | [14] | [15] | [16] | [17] | [18] | [19]
inactive: all other assays above

O=C(O)C(=O)O
not listed: [7] | [14] | [15] | [16] | [17] | [18] | [19]
inactive: all other assays above

O=C1NC(=O)c2ccccc21
not listed: [7] | [13] | [14] | [15] | [16] | [17] | [18] | [19]
inactive: all other assays above
